The nature of experiment [1]: antimalarial activity against Dd2 strain (AID 2302;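 active means growth inhibition above 50% at the single 2 µM test dose, taken to imply half-maximal potency below 2 µM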;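 further: 0% = DMSO untreated growth and 100% = chloroquine plus artemisinin killed control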). The following applies: P. falciparum Dd2 in RBCs, LDH growth readout, 72 h; at 2 µM; stronger effect = higher value.
Experiment [2] can be described thus: human hepatoma cell viability loss – ATP luminescence, cytotoxicity control for P. falciparum antimalarial project, primary screen (AID 2303;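 active means inhibition above 50%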;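 further: 0% = DMSO wells and 100% = digitonin-killed cells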). The note with it: HepG2 viability, 24-48 h, at 10 µM, stronger effect = higher value.
The target of experiment [3] is L-lactate dehydrogenase (Plasmodium falciparum (isolate CDC / Honduras)) (UniProt Q27743). The experiment in a line: PfLDH activity inhibition – cell lysate, 3D7 strain, counter-screen for P. falciparum growth inhibition project (AID 2304).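 Further: 0% = vehicle and 100% = reference inhibitor.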 The following applies: P. falciparum 3D7 crude extract, LDH APAD/NBT absorbance; at 2 µM; stronger effect = higher value. For orientation: The purpose of a counterscreen is to sort out artefacts and off-target activity.
L-lactate dehydrogenase (Plasmodium falciparum (isolate CDC / Honduras)), sequence (Q27743 whole entry, looked up): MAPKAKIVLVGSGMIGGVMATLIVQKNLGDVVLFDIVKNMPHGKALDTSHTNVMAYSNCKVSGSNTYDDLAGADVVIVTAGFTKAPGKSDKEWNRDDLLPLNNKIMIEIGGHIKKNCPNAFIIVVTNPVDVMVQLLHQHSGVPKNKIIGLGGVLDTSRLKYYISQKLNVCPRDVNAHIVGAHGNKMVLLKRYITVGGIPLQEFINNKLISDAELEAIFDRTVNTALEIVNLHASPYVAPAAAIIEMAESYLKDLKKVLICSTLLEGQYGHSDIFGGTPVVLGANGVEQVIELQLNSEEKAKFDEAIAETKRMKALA

The nature of experiment [4]: inhibition of 3D7 malaria parasite growth – strain 3D7 (AID 2306).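 Further: 0% = DMSO wells and 100% = chloroquine plus artemisinin control wells.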 The following applies: P. falciparum 3D7 erythrocytic growth, LDH absorbance, 72 h; at 2 µM; stronger effect = higher value.
Experiment [5] deals with Calcium-dependent protein kinase 1 (Plasmodium falciparum (isolate 3D7)) (UniProt P62344). The experiment in a line: PfCDPK1 kinase inhibitors, biochemical, TCAMS library (AID 1159585; cut-off not given, nearly all actives have IC50 up to about 0.98 µM;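 further: inhibitors leave more ATP so luminescence rises with inhibition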). The following applies: recombinant PfCDPK1, Kinase-Glo ATP depletion luminescence.
Calcium-dependent protein kinase 1 (Plasmodium falciparum (isolate 3D7)), sequence (P62344 whole entry, looked up): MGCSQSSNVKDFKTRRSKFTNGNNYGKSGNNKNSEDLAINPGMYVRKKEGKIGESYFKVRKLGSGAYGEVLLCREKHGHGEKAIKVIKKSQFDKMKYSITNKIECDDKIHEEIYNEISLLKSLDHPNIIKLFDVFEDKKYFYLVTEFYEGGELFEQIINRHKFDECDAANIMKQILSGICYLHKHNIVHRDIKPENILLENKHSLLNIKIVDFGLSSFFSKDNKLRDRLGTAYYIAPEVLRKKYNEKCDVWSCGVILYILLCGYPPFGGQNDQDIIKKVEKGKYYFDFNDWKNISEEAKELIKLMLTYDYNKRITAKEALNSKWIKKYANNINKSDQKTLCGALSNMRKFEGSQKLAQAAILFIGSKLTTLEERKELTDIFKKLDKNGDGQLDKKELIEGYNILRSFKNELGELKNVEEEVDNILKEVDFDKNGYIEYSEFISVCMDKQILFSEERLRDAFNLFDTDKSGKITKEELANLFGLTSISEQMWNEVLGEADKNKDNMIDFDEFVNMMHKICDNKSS
In experiment [6] the target is Plasmodium falciparum protein kinase 6 (PK6, PF3D7_1337100) (UniProt Q8IDW1). The experiment in a line: PfPK6 kinase inhibitors, biochemical, TCAMS library (AID 1159586). The note with it: recombinant PfPK6, Kinase-Glo ATP depletion luminescence.
Plasmodium falciparum protein kinase 6 (PK6, PF3D7_1337100), sequence (Q8IDW1 1-305): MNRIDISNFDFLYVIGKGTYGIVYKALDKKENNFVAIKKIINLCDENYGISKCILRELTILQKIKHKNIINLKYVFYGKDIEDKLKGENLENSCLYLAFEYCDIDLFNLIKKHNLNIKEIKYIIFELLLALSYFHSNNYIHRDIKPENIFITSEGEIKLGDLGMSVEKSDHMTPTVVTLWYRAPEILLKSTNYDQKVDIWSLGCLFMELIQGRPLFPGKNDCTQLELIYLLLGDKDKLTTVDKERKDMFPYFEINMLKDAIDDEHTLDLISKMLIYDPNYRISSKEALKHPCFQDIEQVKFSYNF
For experiment [7], the target named is Protein kinase 7 (PK7), Plasmodium falciparum 3D7 (PF3D7_0213400) (UniProt Q7YTF7). The experiment can be described thus: inhibition of Plasmodium PK7 catalytic activity – biochemical, TCAMS antimalarial set, Kinase-Glo luminescence (AID 1159587). The following applies: recombinant PfPK7, Kinase-Glo ATP depletion luminescence. In general terms: Kinase-Glo measures the ATP left after a reaction by luminescence.
Protein kinase 7 (PK7), Plasmodium falciparum 3D7 (PF3D7_0213400), sequence (Q7YTF7 1-343): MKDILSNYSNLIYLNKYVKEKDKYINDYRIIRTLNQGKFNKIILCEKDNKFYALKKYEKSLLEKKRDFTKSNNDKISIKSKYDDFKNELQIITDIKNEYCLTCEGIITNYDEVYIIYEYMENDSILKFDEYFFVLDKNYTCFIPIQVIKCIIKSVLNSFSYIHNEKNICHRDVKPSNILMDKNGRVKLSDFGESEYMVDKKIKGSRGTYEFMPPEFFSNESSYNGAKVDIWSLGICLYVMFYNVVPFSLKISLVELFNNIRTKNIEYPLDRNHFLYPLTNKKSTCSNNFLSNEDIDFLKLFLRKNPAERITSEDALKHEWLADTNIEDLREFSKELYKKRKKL

Experiment [8] addresses Calcium-dependent protein kinase 4 (Plasmodium falciparum (isolate 3D7)) (UniProt Q8IBS5). The experiment in a line: PfCDPK4 kinase inhibitors, biochemical, TCAMS library (AID 1159588; cut-off not given, nearly all actives have IC50 up to about 0.91 µM). The following applies: recombinant PfCDPK4, Kinase-Glo ATP depletion luminescence.

Each structure is given as a SMILES string. Values without a mark were called inactive. For some of these results: Results with a measured potency or affinity are listed apart. The source made the active and inactive calls. Unless noted, how the calls were made is not given here.

Calcium-dependent protein kinase 4 (Plasmodium falciparum (isolate 3D7)), sequence (Q8IBS5 whole entry, looked up): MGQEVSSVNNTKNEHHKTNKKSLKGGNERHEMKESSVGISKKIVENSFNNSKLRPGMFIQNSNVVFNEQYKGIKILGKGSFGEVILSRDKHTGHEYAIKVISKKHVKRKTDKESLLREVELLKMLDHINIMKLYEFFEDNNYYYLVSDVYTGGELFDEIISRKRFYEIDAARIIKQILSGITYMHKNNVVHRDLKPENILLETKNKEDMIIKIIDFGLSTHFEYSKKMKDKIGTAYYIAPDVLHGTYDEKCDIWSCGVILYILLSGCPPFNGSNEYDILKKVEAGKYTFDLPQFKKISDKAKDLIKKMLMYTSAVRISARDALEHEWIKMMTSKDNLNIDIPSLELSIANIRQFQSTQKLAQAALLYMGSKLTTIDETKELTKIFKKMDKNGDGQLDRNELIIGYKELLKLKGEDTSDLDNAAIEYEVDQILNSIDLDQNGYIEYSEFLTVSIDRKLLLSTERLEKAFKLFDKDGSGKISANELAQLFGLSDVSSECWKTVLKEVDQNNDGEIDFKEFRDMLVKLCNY

What is called inhibition is the relative decrease from the control value, in per cent. Turning to `N#CCSc1nnc(-c2ccccc2)c2ccccc12`, the growth inhibition in experiment [1] is 73% (active); in experiment [4] it was 84% (active). Also, the results for the inhibition in experiment [2] and in experiment [3] were 5% and -1%, respectively. The outcome in experiment [5], in experiment [6], in experiment [7] and in experiment [8] was inactive.
Take `c1ccc2c(NCCCCCCCCCNc3ccnc4ccccc34)ccnc2c1`: the results for the growth inhibition in experiment [1] and in experiment [4] were 100% (active) and 101% (active), respectively. The inhibition was 57% (active) in experiment [2] and -3% in experiment [3]. Besides, the result in experiment [5], in experiment [6], in experiment [7] and in experiment [8] was inactive.
Regarding `Cc1cccc2[nH]c(-c3ccc(-c4ccc(CN5CCC(C(N)=O)CC5)cc4)s3)nc12`, the growth inhibition in experiment [1] was 51% (active); in experiment [4] it was 97% (active). Also, the inhibition in experiment [2] was 4%; in experiment [3], 8%. For the same compound, the outcome in experiment [5], in experiment [6], in experiment [7] and in experiment [8] was inactive.
`CN1CCN(c2ccc(-c3cccc(NC(=O)c4cccc([N+](=O)[O-])c4)c3)nn2)CC1`: the growth inhibition is 35% in experiment [1] and 99% (active) in experiment [4]. For the same compound, the inhibition in experiment [2] was 21%; in experiment [3], -1%. In addition, the outcome in experiment [5], in experiment [6], in experiment [7] and in experiment [8] was inactive.
Turning to `COc1cc(NC2CCCC(NCc3cn(S(=O)(=O)c4ccccc4)c4ccccc34)C2)nc2ccccc12` (stereo not given), the growth inhibition in experiment [1] is 61% (active); in experiment [4], 100% (active). Also, the figures for the inhibition in experiment [2] and in experiment [3] were 4% and 2%, respectively. For the same compound, the result in experiment [5], in experiment [6], in experiment [7] and in experiment [8] was inactive.
With `COc1ccc(-c2cccc(NC(=O)c3cccs3)c2)cc1CN1CCCN(C)CC1`, the growth inhibition in experiment [1] is 30%; in experiment [4], 100% (active). In addition, the inhibition in experiment [2] is 17%; in experiment [3] it was 9%. Moreover, the outcome in experiment [5], in experiment [6], in experiment [7] and in experiment [8] was inactive.
For `N#Cc1ccc(-c2ccc(C(=O)NCCCCN3CCC(c4cc(Br)c5c(c4O)CCCC5)CC3)cc2)cc1`, the growth inhibition in experiment [1] was 50% (active); in experiment [4] it was 101% (active). Further, the inhibition is 93% (active) in experiment [2] and 7% in experiment [3]. In addition, the result in experiment [5], in experiment [6], in experiment [7] and in experiment [8] was inactive.
With `COc1cccc(CCc2c(CCNCCCCCCNCCc3ccccc3)ccc(OC)c2OC)c1`, the growth inhibition in experiment [1] is 69% (active); in experiment [4], 100% (active). The inhibition in experiment [2] is 100% (active); in experiment [3], 6%. Moreover, the outcome in experiment [5], in experiment [6], in experiment [7] and in experiment [8] was inactive.
With `COc1ccc(C2CC(=O)C3=C(C2)NC(C)=C(C(=O)OC(C)C)C3c2cccc(O)c2)cc1OC` (stereo not given), the growth inhibition is 85% (active) in experiment [1] and 100% (active) in experiment [4]. In addition, the inhibition in experiment [2] was -2%; in experiment [3], -4%. Also, the result in experiment [5], in experiment [6], in experiment [7] and in experiment [8] was inactive.
On to `O=c1cc(NCCCNCc2ccc(Cl)c(Cl)c2)[nH]c2cc(F)cc(F)c12`, for which the growth inhibition in experiment [1] is 94% (active); in experiment [4], 102% (active). The inhibition was 11% in experiment [2] and 0% in experiment [3]. The result in experiment [5], in experiment [6], in experiment [7] and in experiment [8] was inactive.
In the case of `COc1ccc2nccc(N(C)CC3(O)CCN(CCc4ccc5c(c4)NC(=O)CS5)CC3)c2n1`, the growth inhibition in experiment [1] was 67% (active); in experiment [4], 91% (active). Besides, the inhibition in experiment [2] was 10%; in experiment [3], 1%. Besides, the result in experiment [5], in experiment [6], in experiment [7] and in experiment [8] was inactive.
With `CCC(C)(CC)C(=O)n1ncc2c3c(N)nc(N)nc3ccc21`, the results for the growth inhibition in experiment [1] and in experiment [4] were 6% and 94% (active), respectively. For the same compound, the figures for the inhibition in experiment [2] and in experiment [3] were 73% (active) and -4%, respectively. The result in experiment [5], in experiment [6], in experiment [7] and in experiment [8] was inactive.
As to `CN1CCN(CC(O)CNC(=O)Nc2ccc(Br)cc2)CC1` (stereo not given), the growth inhibition in experiment [1] and in experiment [4] was 100% (active) throughout. Besides, the inhibition is 5% in experiment [2] and -2% in experiment [3]. The result in experiment [5], in experiment [6], in experiment [7] and in experiment [8] was inactive.
Take `CCN(CC)Cc1cc(NC(=O)c2ccccc2O)ccc1Oc1ccc(Cl)cc1`: the results for the growth inhibition in experiment [1] and in experiment [4] were 88% (active) and 98% (active), respectively. The inhibition in experiment [2] was 32%; in experiment [3], 3%. The outcome in experiment [5], in experiment [6], in experiment [7] and in experiment [8] was inactive.
Regarding `COc1ccccc1-c1cccc(CNC2CCN(CC3Cn4c(=O)ccc5ccc(F)c3c54)CC2)c1` (stereo not given), the growth inhibition was -1% in experiment [1] and 91% (active) in experiment [4]. In addition, the inhibition in experiment [2] is 30%; in experiment [3], 3%. Besides, the result in experiment [5], in experiment [6], in experiment [7] and in experiment [8] was inactive.
Take `CS(=O)(=O)c1ccc(OCCCN(Cc2ccccc2C(F)(F)F)c2ccc(C#N)c(C(F)(F)F)c2)cc1`: the values for the growth inhibition in experiment [1] and in experiment [4] were 76% (active) and 94% (active), respectively. Further, the inhibition was 4% in experiment [2] and -5% in experiment [3]. Besides, the outcome in experiment [5], in experiment [6], in experiment [7] and in experiment [8] was inactive.
For `CN(c1ccc2c(c1)nc(Nc1ccc(Cl)cc1)n2C)c1ccnc(Nc2ccc(CS(C)(=O)=O)cc2)n1`, the growth inhibition in experiment [1] was 52% (active); in experiment [4], 97% (active). Further, the inhibition in experiment [2] is 91% (active); in experiment [3], -7%. Further, the result in experiment [5], in experiment [6], in experiment [7] and in experiment [8] was inactive.
Consider `CO/C(=C\C=C\c1cc2cc(Cl)c(Cl)cc2[nH]1)C(=O)NCCCNCCN(C)c1ccccc1`, for which the values for the growth inhibition in experiment [1] and in experiment [4] were 55% (active) and 100% (active), respectively. The inhibition was 33% in experiment [2] and 2% in experiment [3]. The outcome in experiment [5], in experiment [6], in experiment [7] and in experiment [8] was inactive.
With `OC(CNCc1ccco1)Cn1c2ccc(Br)cc2c2cc(Br)ccc21` (stereo not given), the growth inhibition in experiment [1] is 72% (active); in experiment [4], 92% (active). Moreover, the inhibition in experiment [2] is 10%; in experiment [3], -3%. In addition, the result in experiment [5], in experiment [6], in experiment [7] and in experiment [8] was inactive.
In the case of `NC(=O)C1CCN(Cc2ccc(-c3ccc(-c4nc5ccc(C(F)(F)F)cc5[nH]4)s3)cc2)CC1`, the growth inhibition in experiment [1] was 91% (active); in experiment [4], 99% (active). Besides, the inhibition in experiment [2] is 22%; in experiment [3], -5%. For the same compound, the result in experiment [5], in experiment [6], in experiment [7] and in experiment [8] was inactive.

(Values after PubChem BioAssay.)
